This note sets out measurements from the supplement of paper PMC6555819.

The test system of this test is VDR:RXRa (NR concentration 270 nM, RXRa partner concentration 90 nM). In words: PBM binding z-score (relative to random genomic background probes); higher = stronger binding; sequences stand for … in GC…GCGATTGACAGCGTAGAATGAAGG
The method, then:
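Protein-binding microarray (Agilent 4x180K custom design, double-stranded 60-nt probes: 5' GC cap, 34-nt variable region, 24-nt constant primer region; full probe sequence given). Purified or IVT nuclear receptor:RXRα heterodimers (3:1 NR:RXRα, mostly 270:90 nM) or homodimers were incubated for 1 h in PBS with 2% milk and no ligand, then detected with Alexa488 antibodies. Fluorescence from o1-orientation probes (~5 replicates averaged) was converted to z-scores against 500 random hg19 background probes. Variable regions are seed direct-repeat (DR0–DR5) sites, all their single-nucleotide variants and half-site ablations.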
CCTTATGGGTCACGAGGTTATAGCACGACGAGCG showed a PBM binding z-score of 4.4.

With TATACAGGGTCAAAGGCAAGAGTACGAATGTCGA, the PBM binding z-score came to 4.61.

As to TCTGACAGGTGAAGGTAACTCAGGTACGCAGTCG, the PBM binding z-score was 0.667.

In turn, GGAACGAGGGCATTCGACTTGATAGCATGGCGAT gave a PBM binding z-score of 1.35.

For GATACAGTGTCAGCTAGAGGCCAGAGTATGGAAA, the PBM binding z-score is -0.468.

Sequence GCTAGCAGGCCACTTGGGTCACTCAATGACGGGC returned a PBM binding z-score of 0.83.

For the sequence CAAACTAGGTCACCGGAAGGTCAAAGGCCGCATG, the PBM binding z-score turned out to be 5.88.

With TCATATAGGTAATACAGGTGAAAATCGGCATCTA, the PBM binding z-score came out at 1.32.

For the sequence TCATATAGGTAATACGGGTGAAAGTCGGCATCTA, the PBM binding z-score was 1.25.

ACAGACAGGGGATGAAGGTAACTCAGGCTATCAT: the PBM binding z-score came to 0.0836.

Take TCGAGTAGGTTAGGGGCATTCGGAATGGCGTCGA: the PBM binding z-score turned out to be 0.55.

TAGCCTAAGTCATTCAGGGGCCAGTATAGAAAGC displayed a PBM binding z-score of -0.0562.

As for CGAACTAGGTCAAGGAAAGTGAATCTCCGCACGC, the PBM binding z-score was 1.02.

TCATATAGGTAAATGCAAGGTGAAAGTCCGATCT came in with a PBM binding z-score of 1.37.

TCTTGTATATCAAGCAGGTTAAGAAAGCCTGAGT came in with a PBM binding z-score of 0.659.

TGTCAAAGTACAAAGGTAACGTAAGTATCCACAC yielded a PBM binding z-score of 0.725.

With TTACCAAGGCGAAAGGTCGTTGATGCACGCCTTG, the PBM binding z-score amounted to 1.65.

CCGACTGTGGCAAAGGTTACCATACTCAGTACGA came in with a PBM binding z-score of 1.03.

AGAATGAGGTTATTAAGATCTGGGAATTGCGGTC: the PBM binding z-score stood at 1.33.

Sequence AGAACGAGGGCACGCTGAGTTGATAGCTGAGTAG returned a PBM binding z-score of 2.04.

For CTACCAAGGTGAACAAGGACGTTGATTACTATTC, the PBM binding z-score stood at 3.82.

For the sequence TCTAGGTGGTCACGGAGGTCACACACGACGGGTA, the PBM binding z-score came to 6.02.

CAAACTAGGACAAGGTCAAAGTCGGTTTGTGCCA: the PBM binding z-score is 4.36.

Consider CCTTACGGGTCACTCCAGGTTTTAGCATCGGAGT, for which the PBM binding z-score stood at 3.47.

Sequence CCTGCTAGGCCAATGGTCAGCTAAAGCAGCTCGC came in with a PBM binding z-score of -0.792.

On to TCTAGCACGCCAGAGGGTCACTCAAGAGGTACGG, for which the PBM binding z-score came out at 1.37.

Consider CGTCCAAGGTTAATGCTAGGTCAGTGAAAGCATT, for which the PBM binding z-score was 1.86.

Take TAGCCTAGGTCATTCAGGGACCAGTATAGAAAGC: the PBM binding z-score was determined as 2.57.

As for CATACAGGGTTAGCTAGGCCAGAGTAGGGACGGC, the PBM binding z-score was found to be 0.398.

Take CAAACTAGGACACGAAAGGTCAAAGTCGAATGAC: the PBM binding z-score is 4.78.

TCGAATAGGTTACCAATGGGGCATTCAGCTTTCT gave a PBM binding z-score of 0.811.

Take TGTTGTAGATCAACAGGAGGTTAAGAAAGATCGA: the PBM binding z-score worked out at 0.37.

As to AGTCAAAGTTCATCTCGGTAACGTAAGATATGCT, the PBM binding z-score is 4.8.

The sequence TCGAGTTGGTCAAAGGTCACACACTCGAAATGCG yielded a PBM binding z-score of 5.56.

As for GCTATTAGTTGAAAGGCCAACCGAATGATTCTCG, the PBM binding z-score was -0.0343.

Take CGAACTAGGTAATTGACAGGACAGTGAATAGTAA: the PBM binding z-score is -0.257.

Regarding CATCAAAGTTCAACTAAGGTAACGTAAAGCACGC, the PBM binding z-score was determined as 4.98.

Take TCTTGTAGAACAAGCAGGTTAAGAAAGCCTGAGT: the PBM binding z-score is 0.279.

For the sequence CCTACTGGGCCATTCAGATGTCATTGATCATATG, the PBM binding z-score is -0.54.

Consider AGCTCTAGGTAAGACTCAGTTCAGTGAAGAACGC, for which the PBM binding z-score turned out to be 0.321.
